Assay [1] is described as follows: Human pregnane X receptor (PXR) small molecule agonists, qHTS cell viability counter screen (AID 1346977). Note: nearly all actives have a fitted effect of over 50% in size. Note: potency is the fitted concentration of half-maximal effect. In short, it runs like this:
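PXR-Luc HepG2, 2,000 cells/well, 5% charcoal-stripped FBS; 5hr settle; cpd 24hr, 37C/5% CO2; CellTiter-Fluor at 23hr, read 1hr later (fluorescence).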

Assay [2] in a line: Caspase-3/7 induction in CHO-K1 cells by small molecules, qHTS cell viability counter screen (AID 1346979). Note: nearly all actives have a fitted effect of over 35% in size. Note: potency is the fitted concentration of half-maximal effect. The procedure, abridged:
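Cells (CHO-K1, wild type) are plated at 1,500 per well and incubated 5hr. Test compounds in DMSO are then pinned in, followed by 16hr at 37C and 5% CO2. Viability is read by CellTiter-Fluor fluorescence after 1hr.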
(In general: qHTS replaces the single test concentration by a dilution series.)

Assay [3] is described as follows: Caspase-3/7 induction in CHO-K1 cells by small molecules, qHTS assay (AID 1346980). Note: nearly all actives have a fitted effect of over 15% in size. The procedure, abridged: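 Luminescent Caspase-Glo 3/7 read (30min, room temperature) quantified apoptosis induction. Cells were wild-type CHO-K1, treated with compound for 17hr at 37 C and 5% CO2.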
Assay [4] is described as follows: Caspase-3/7 induction in HepG2 cells by small molecules, qHTS cell viability counter screen (AID 1346981). Note: series mostly up to about 92 µM; nearly all actives have a fitted effect of over 30% in size. The procedure, abridged:
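Steps: seed 2,000 HepG2 cells per well; incubate 5 hr at 37 C; pin-add compounds in DMSO; incubate 16 hr; add CellTiter-Fluor; after 1 hr at 37 C and 5% CO2, read fluorescence.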

For assay [5], the target named is Nuclear receptor subfamily 1 group I member 2 (Homo sapiens) (UniProt O75469). Kind of assay: Human pregnane X receptor (PXR) small molecule agonists, qHTS assay (AID 1346982). Note: nearly all actives have a fitted effect of over 35% in size. Note: potency is the fitted concentration of half-maximal effect. In short, it runs like this:
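Agonist mode qHTS: PXR-Luc HepG2 cells plated 5 hr before DMSO-dissolved compounds were pinned in, cultured 24 hr at 37 C, 5% CO2; ONE-Glo luminescence readout.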

Assay [6] deals with Nuclear receptor subfamily 1 group I member 2 (Rattus norvegicus) (UniProt Q9R1A7). Kind of assay: Rat pregnane X receptor (rPXR) activation by small molecules, qHTS assay (AID 1346983). Note: nearly all actives have a fitted effect of over 20% in size. Note: potency is the fitted concentration of half-maximal effect. As to conditions: rPXR luciferase reporter cells, One-Glo luminescence, 24 h; max activation: stronger effect = higher value. The procedure, abridged: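 Luminescent readout (One-Glo luciferase, 30 min room temperature) followed 24 hr compound treatment at 37 C of rPXR cells plated 2,000 per well and preincubated 5hr; qHTS format with compounds delivered in DMSO.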

Assay [7] deals with Nuclear receptor subfamily 1 group I member 2 (Homo sapiens) (UniProt O75469). Kind of assay: CYP3A4 induction through human pregnane X receptor (PXR) by small molecules, qHTS assay (AID 1346984). Note: nearly all actives have a fitted effect of over 40% in size. Note: potency is the fitted concentration of half-maximal effect. In short, it runs like this: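 Steps: seed DPX-2 cells, 5 hr at 37C; pin-transfer compounds; 24 hr at 37C; add Luciferin-IPA (3uM final), 3 hr at 37C; add One-Glo, 30 min RT; read luminescence.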

For assay [8] the target is unchanged. Kind of assay: Human pregnane X receptor (PXR) activation by small molecules, qHTS assay (AID 1346985). Note: nearly all actives have a fitted effect of over 40% in size. In short, it runs like this: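 DPX-2 cells (HepG2 co-transfected with a PXR response element and a CYP3A4-promoter luciferase construct) were seeded at 2,000 per well, rested 5 hr at 37C, then exposed to DMSO-dissolved compounds for 24 hr. Activation was read as luciferase luminescence.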

Assay [9] deals with Cytochrome P450 2C19 (Homo sapiens) (UniProt P33261). Kind of assay: Cytochrome P450 Family 2 Subfamily C Member 19 (CYP2C19) small molecule antagonists: luciferase reporter qHTS assay (AID 1671197). Note: nearly all actives have a fitted effect of over 65% in size. Note: potency is the fitted concentration of half-maximal effect. The procedure, abridged: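 CYP2C19 P450-Glo, 1536-well qHTS. Cpd + enzyme/proluciferin substrate 10 min RT; + NADPH regen, 37C 1 h; stop with luciferin detection reagent, 20 min RT, luminescence (RLU). Pos ctrl ketoconazole.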

Assay [10] has as its target Cytochrome P450 2C9 (Homo sapiens) (UniProt P11712). Kind of assay: Cytochrome P450 Family 2 Subfamily C Member 9 (CYP2C9) small molecule antagonists: luciferase reporter qHTS assay (AID 1671198). Note: nearly all actives have a fitted effect of over 50% in size. Note: potency is the fitted concentration of half-maximal effect. In short, it runs like this: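 Enzyme-substrate mix preincubated with compound 10 min at room temperature; reaction started with NADPH regeneration solution, 1 h 37C. Luminescent luciferin product read after 20 min detection reagent.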

Assay [11] has as its target Cytochrome P450 1A2 (Homo sapiens) (UniProt P05177). Kind of assay: Cytochrome P450 Family 1 Subfamily A Member 2 (CYP1A2) small molecule antagonists: luciferase reporter qHTS assay (AID 1671199). Note: nearly all actives have a fitted effect of over 50% in size. Note: potency is the fitted concentration of half-maximal effect. The procedure, abridged: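 Inhibition of CYP1A2 conversion of proluciferin to luciferin, detected by luminescence. Reaction run 1 h at room temperature with NADPH regeneration after brief compound preincubation.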
For orientation: In a reporter assay the amount or activity of a reporter protein is the signal.

In assay [12] the target is Cytochrome P450 3A4 (Homo sapiens) (UniProt P08684). Kind of assay: Cytochrome P450 Family 3 Subfamily A Member 4 (CYP3A4) small molecule antagonists: luciferase reporter qHTS assay (AID 1671201). Note: nearly all actives have a fitted effect of over 50% in size. Note: potency is the fitted concentration of half-maximal effect. The procedure, abridged: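 Compounds in DMSO were pin-transferred onto CYP3A4 enzyme-substrate mix and held 10 min at room temperature. NADPH regenerating solution started the reaction for 1 h; luciferin detection reagent stopped it, and luminescence was read after 20 min.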

Assay [13] addresses Cytochrome P450 2D6 (Homo sapiens) (UniProt P10635). Kind of assay: Cytochrome P450 Family 2 Subfamily D Member 6 (CYP2D6) small molecule antagonists: luciferase reporter qHTS assay (AID 1671196). Note: nearly all actives have a fitted effect of over 50% in size. Note: potency is the fitted concentration of half-maximal effect. In short, it runs like this:
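P450-Glo format: CYP2D6 converts a proluciferin substrate to luciferin in an NADPH-driven reaction lasting 1 h at room temperature. Light output, proportional to CYP2D6 activity, reflects interference by test chemicals.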

Assay [14] has as its target Voltage-gated inwardly rectifying potassium channel KCNH2 (Homo sapiens) (UniProt Q12809). Kind of assay: Human Ether-a-go-go-Related Gene (hERG) channel small molecule antagonists: fluorescence cell-based qHTS assay (AID 1671200). Note: nearly all actives have a fitted effect of over 50% in size. Note: potency is the fitted concentration of half-maximal effect. The procedure, abridged: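 Channel function was assessed by thallium flux. Cells seeded the previous day and kept at 37 C took up FluxOR II dye over 1 h in the dark at room temperature, then sat another 10 min before stimulation.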
In general terms: Block of hERG is tested as a sign of cardiac risk.

A number with no mark means an inactive call. Results filed as inconclusive are left out. Calls of active or inactive are those of the source. Calls come from the whole dose curve; as a rule, active = well fitted curve in the direction sought with a large enough effect in the repeat runs; inconclusive = weak or mixed curves; inactive = no such curve, though single readings can be large; an effect the other way counts as inactive or inconclusive.
% is set by controls: 0 for no effect and ±100 for the full control effect.

Chain of Cytochrome P450 2C9 (Homo sapiens) (P11712 whole entry, looked up): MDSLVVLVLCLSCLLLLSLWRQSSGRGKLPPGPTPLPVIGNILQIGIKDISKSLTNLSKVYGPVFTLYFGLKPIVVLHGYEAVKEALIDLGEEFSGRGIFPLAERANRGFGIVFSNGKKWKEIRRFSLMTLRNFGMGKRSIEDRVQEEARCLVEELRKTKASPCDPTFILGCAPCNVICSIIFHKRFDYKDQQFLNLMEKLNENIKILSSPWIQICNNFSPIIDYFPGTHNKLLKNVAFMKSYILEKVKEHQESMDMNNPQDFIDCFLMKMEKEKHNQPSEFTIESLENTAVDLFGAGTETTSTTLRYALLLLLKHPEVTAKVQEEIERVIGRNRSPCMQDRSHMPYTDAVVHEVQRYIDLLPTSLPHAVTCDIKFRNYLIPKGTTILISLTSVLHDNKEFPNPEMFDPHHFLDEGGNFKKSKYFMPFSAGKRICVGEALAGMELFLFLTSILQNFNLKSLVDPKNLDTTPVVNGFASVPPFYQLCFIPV
Chain of Nuclear receptor subfamily 1 group I member 2 (Rattus norvegicus) (Q9R1A7 whole entry, looked up): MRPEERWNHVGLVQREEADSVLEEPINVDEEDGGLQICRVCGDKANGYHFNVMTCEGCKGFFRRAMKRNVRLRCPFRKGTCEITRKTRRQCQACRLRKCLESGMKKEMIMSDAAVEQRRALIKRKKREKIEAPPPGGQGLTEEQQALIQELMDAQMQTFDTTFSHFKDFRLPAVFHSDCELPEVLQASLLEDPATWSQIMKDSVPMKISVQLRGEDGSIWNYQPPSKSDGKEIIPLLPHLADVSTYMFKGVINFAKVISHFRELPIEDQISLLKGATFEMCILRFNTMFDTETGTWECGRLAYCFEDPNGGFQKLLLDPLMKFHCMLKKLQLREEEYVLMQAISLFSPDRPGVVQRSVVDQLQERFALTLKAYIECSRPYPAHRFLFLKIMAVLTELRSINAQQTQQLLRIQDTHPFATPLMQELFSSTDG
Chain of Cytochrome P450 1A2 (Homo sapiens) (P05177 whole entry, looked up): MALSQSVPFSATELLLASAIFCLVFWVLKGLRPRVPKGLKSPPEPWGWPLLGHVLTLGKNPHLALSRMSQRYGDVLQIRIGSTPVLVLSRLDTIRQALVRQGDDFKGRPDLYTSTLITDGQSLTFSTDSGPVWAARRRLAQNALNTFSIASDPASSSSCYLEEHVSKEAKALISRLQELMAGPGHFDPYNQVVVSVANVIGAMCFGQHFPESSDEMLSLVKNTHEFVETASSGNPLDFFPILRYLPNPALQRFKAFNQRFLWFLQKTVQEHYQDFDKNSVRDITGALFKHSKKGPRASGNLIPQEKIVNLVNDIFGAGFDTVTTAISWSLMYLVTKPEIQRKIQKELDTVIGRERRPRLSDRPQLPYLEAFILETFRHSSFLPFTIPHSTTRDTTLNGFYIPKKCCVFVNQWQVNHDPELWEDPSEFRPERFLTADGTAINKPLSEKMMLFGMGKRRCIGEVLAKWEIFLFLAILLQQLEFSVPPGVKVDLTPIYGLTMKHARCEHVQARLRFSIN
Chain of Cytochrome P450 3A4 (Homo sapiens) (P08684 whole entry, looked up): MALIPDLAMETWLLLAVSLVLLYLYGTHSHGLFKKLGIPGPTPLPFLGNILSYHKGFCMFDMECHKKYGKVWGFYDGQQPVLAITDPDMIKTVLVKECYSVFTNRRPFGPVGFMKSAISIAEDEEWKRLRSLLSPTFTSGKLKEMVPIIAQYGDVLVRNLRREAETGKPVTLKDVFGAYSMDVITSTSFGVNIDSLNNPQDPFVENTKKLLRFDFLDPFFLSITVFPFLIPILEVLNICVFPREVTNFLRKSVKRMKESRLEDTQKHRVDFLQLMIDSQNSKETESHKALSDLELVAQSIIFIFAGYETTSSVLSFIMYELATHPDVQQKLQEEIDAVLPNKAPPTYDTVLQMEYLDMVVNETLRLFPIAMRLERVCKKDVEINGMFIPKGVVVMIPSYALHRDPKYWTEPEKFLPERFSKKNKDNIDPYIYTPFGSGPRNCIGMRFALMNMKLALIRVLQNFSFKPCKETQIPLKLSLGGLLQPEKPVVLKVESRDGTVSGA
Chain of Nuclear receptor subfamily 1 group I member 2 (Homo sapiens) (O75469 whole entry, looked up): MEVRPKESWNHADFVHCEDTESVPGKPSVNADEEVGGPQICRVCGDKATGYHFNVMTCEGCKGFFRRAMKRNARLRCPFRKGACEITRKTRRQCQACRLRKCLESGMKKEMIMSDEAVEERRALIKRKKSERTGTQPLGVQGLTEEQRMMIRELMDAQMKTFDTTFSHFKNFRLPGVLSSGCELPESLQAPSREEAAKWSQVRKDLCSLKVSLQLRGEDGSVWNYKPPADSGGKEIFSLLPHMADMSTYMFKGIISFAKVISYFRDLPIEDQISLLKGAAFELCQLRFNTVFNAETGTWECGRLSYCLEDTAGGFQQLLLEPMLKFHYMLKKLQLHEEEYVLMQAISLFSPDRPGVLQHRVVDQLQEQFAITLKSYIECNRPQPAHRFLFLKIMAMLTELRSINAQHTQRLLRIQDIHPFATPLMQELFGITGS
Chain of Cytochrome P450 2D6 (Homo sapiens) (P10635 whole entry, looked up): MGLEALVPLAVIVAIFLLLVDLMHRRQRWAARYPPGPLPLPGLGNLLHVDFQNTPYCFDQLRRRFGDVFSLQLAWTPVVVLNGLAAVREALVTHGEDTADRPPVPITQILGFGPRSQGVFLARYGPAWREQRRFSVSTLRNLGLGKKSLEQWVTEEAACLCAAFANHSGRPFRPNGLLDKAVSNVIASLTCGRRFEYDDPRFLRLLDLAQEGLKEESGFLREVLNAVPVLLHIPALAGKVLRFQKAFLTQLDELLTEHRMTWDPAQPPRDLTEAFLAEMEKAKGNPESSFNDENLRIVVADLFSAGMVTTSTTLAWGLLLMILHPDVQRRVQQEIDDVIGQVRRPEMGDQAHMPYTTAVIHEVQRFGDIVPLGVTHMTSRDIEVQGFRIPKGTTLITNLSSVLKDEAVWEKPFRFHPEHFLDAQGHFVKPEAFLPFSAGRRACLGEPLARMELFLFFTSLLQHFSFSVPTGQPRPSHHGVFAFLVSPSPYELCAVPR
Chain of Voltage-gated inwardly rectifying potassium channel KCNH2 (Homo sapiens) (Q12809 whole entry, looked up): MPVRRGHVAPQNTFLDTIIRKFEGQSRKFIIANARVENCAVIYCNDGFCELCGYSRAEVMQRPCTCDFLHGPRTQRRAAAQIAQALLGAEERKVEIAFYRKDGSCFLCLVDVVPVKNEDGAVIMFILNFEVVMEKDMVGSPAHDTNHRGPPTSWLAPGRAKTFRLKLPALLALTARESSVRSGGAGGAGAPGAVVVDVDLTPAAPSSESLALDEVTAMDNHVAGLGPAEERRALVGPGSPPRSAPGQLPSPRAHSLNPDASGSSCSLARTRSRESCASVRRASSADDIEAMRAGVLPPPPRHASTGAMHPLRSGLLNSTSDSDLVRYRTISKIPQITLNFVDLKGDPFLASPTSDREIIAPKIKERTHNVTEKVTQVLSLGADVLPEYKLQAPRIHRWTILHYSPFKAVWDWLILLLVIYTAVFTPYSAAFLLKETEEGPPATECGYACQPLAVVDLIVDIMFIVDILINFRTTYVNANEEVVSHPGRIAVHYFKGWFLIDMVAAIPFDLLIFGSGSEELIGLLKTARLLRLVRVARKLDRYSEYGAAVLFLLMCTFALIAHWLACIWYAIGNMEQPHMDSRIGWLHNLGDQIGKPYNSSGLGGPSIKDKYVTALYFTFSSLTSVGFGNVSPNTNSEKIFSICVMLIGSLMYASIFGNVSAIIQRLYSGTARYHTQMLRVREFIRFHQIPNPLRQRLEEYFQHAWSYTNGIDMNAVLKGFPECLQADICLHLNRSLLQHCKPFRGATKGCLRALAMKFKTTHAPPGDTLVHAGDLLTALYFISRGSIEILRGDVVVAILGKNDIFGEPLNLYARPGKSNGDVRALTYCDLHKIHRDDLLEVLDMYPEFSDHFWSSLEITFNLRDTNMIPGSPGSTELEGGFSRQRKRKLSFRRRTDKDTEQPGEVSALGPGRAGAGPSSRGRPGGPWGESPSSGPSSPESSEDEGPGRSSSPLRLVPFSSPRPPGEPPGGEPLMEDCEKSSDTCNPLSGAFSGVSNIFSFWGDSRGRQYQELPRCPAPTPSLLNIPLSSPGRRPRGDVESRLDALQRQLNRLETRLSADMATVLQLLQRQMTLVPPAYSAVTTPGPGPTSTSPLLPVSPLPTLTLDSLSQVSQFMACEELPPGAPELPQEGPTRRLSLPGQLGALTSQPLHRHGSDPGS
Chain of Cytochrome P450 2C19 (Homo sapiens) (P33261 whole entry, looked up): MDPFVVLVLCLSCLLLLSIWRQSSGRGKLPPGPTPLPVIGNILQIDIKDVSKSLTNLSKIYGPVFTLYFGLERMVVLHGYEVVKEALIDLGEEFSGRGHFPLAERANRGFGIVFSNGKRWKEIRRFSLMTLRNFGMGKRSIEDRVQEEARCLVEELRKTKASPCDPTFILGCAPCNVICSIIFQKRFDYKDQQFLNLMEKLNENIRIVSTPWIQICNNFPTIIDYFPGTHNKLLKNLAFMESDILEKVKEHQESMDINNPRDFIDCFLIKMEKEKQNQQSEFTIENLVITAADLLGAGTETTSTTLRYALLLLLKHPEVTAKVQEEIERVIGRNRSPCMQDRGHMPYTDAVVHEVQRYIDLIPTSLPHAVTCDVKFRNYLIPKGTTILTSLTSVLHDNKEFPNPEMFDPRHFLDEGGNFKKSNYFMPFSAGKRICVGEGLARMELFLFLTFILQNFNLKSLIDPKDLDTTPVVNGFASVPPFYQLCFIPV

Take `CCCCCCCCCCCC(=O)[O][Sn]([CH2]CCC)([CH2]CCC)[O]C(=O)CCCCCCCCCCC`: the Potency entry in assay [1], in assay [2], in assay [4], in assay [5], in [7] and in assay [8] was “inactive” throughout. For the same compound, the Potency entry in [9], in [10], in [11] and in assay [12] was “inactive” each time. Also, the outcome in [3] was inactive. Further, in assay [6], the max activation was -0.202%.

Take `C[Si]1(C)O[Si](C)(C)O[Si](C)(C)O1`: the Potency result in assay [1], in assay [2], in assay [4], in [5], in assay [13] and in assay [9] was “inactive” each time. The Potency result in assay [10], in assay [11] and in assay [12] was “inactive” throughout. For the same compound, the compound was classed as inactive in assay [3].

`O=C(O)c1cccc(O)c1`: the Potency result in assay [1], in assay [2], in assay [4], in assay [5], in assay [13] and in assay [12] was “inactive” throughout. Besides, the compound was classed as inactive in assay [3]. Further, the Potency in assay [9] is 40.2 µM (active).

Regarding `CCOC(=O)[C@@H](C)Oc1ccc(Oc2nc3ccc(Cl)cc3o2)cc1`, the Potency result in assay [1], in assay [2], in assay [4] and in assay [12] was “inactive” each time. Also, the call in assay [3] was inactive. Further, the Potency in [5] is 61.1 µM (active); in assay [9], 79.6 µM (active); in assay [10], 35.6 µM (active); in assay [14], 19.5 µM (active).

Take `CNCCCC1c2ccccc2C=Cc2ccccc21`: the Potency in assay [1] is 29.8 µM (active); in [2], 26.6 µM (active); in assay [7], 3.55 µM (active). In assay [3], the outcome was inactive. Besides, the max activation in assay [6] is -3.85%. Besides, the Potency result in assay [9], in [10] and in assay [11] was “inactive” each time.

In the case of `C1COCO1`, the Potency entry in assay [1], in assay [2], in [4], in assay [5], in assay [9] and in assay [11] was “inactive” each time. Further, the Potency result in [14] and in assay [12] was “inactive” throughout. Besides, the compound was called inactive in [3].

Regarding `CCCCCCCCSCCO`, the Potency result in assay [1], in assay [2], in [4], in assay [5], in assay [14] and in assay [12] was “inactive” in each case. In addition, in [3], the compound was called inactive. For the same compound, the figures for the Potency in [9], in assay [10] and in assay [11] were 20 µM (active), 44.8 µM (active) and 39.9 µM (active), respectively.

Take `CCc1nn(CCCN2CCN(c3cccc(Cl)c3)CC2)c(=O)n1CCOc1ccccc1`: the Potency in assay [1] is 23.7 µM (active); in assay [2] it was 29.8 µM (active); in assay [5] it was 3.76 µM (active); in assay [6], 12.6 µM (active); in assay [13], 4.9 µM (active); in assay [14] it was 1.51 µM (active). In addition, the result in assay [3] was inactive. Also, the Potency result in [7], in assay [10] and in [11] was “inactive” throughout.

As to `CC[C@H](NC(=O)c1cc(F)ccc1NS(=O)(=O)c1cccc2cccnc12)c1ccccc1`, the Potency entry in [1] and in assay [11] was “inactive” in each case. Besides, the Potency is 46 µM (active) in assay [2], 0.46 µM (active) in [5], 9.49 µM (active) in assay [10] and 1.5 µM (active) in assay [12]. Besides, in assay [3], the outcome was inactive.

As to `Nc1nccs1`, the Potency result in assay [1], in assay [2], in assay [4], in assay [5], in assay [7] and in assay [8] was “inactive” in each case. The Potency entry in assay [9], in assay [10], in assay [11], in [14] and in assay [12] was “inactive” throughout. Also, the call in assay [3] was inactive. Besides, the max activation in assay [6] is -2.81%. In assay [13], the Potency was 31.7 µM (active).
